HCV inhibitor = blocks hepatitis C virus; 3.4% of 340,000 active; Potency, µM (titrated, usually from 41.8 µM), most hits filed as inhibitors; Huh7.5.1 HCVcc-Cre infection, luciferase reporter, 44 h
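Cells (1,000/well) were plated 4 h before compound, then infected with HCVcc-Cre virus (~0.5 moi). After 44 h further culture, infection was read as luciferase luminescence following a 15 min substrate incubation at room temperature.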
AMA1-RON2 inh = inhibitors of Plasmodium falciparum AMA1-RON2 interaction | 0.2% of 360,000 active | AlphaScreen AMA1-biotinylated RON2 peptide binding | Potency, µM (doses to about 58.2 µM), most hits filed as inhibitors; further: nearly all actives have a fitted effect of over 45% in size
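AMA1 (3D7) with his tag at 25 nM final met compounds first, then biotinylated RON2 peptide at 25 nM; detection used donor plus acceptor beads, 10 µg/mL apiece, read by AlphaScreen after 30 min at room temperature.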
Shiga toxin inh = inhibitors of Shiga toxin in Vero cells; Vero cells, Shiga toxin protein synthesis inhibition reporter; inhibition, % at 38.7 µM; 9.2% of 290,000 active; in the data active means inhibition mostly above about 28%, no sharp cut-off; inactive means mostly below about 43%
Pf growth 96h = P. falciparum growth inhibition at 96 hours. P. falciparum luciferase reporter growth, 96 h. Potency, µM (highest dose often 28.7 µM), usual class: inhibitors. 6.9% of 320,000 active
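Compounds incubated with erythrocytes infected by luciferase-expressing P. falciparum (2% hematocrit, 0.05% parasitemia final) for 96 hours, 37 C in 5% CO2. Growth inhibition scored as decreased luciferase luminescence.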
CHX counter = affects cycloheximide protein synthesis inhibition readout, counter-screen; cell reporter, cycloheximide protein synthesis inhibition counterscreen; max response, %; 12% of 300,000 active; AID 2314; in the data active means max response mostly above about 13%, no sharp cut-off; inactive means mostly below about 14%; further: read at 38.3 µM for the half of the compounds with a filed dose
Pf growth 48h = inhibits P. falciparum growth in the first generation, 48 h | P. falciparum luciferase growth in erythrocytes, 48 h | Potency, µM (highest dose often 28.7 µM), hits mostly inhibitors | 5.9% of 310,000 active
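Read-out is firefly luciferase luminescence from an integrated reporter in P. falciparum, so falling signal marks reduced parasite growth. Infected erythrocytes were at 2% hematocrit and 0.1% parasitemia (final) in Albumax-supplemented RPMI 1640.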
Each line names hits and unclear results; the compound was inactive in the other large screens; ! = not confirmed by another sample. The list is not random: actives were taken first. Their share in the collection is about 21%. Unless noted, the call rests on the fitted dose curve; in most records, active means well fitted curve in the direction sought with a large enough effect; inconclusive means small, poorly fitted or top-dose-only effect, or another doubt; inactive means no such curve, though single readings can be large; an effect the other way counts as inactive or inconclusive.

Cc1cc2ncn(CCOc3ccccc3)c2cc1C	Shiga toxin inh 102, CHX counter 51
O=C(C[C@H]1C[C@@H]2c3cc(NS(=O)(=O)c4ccccc4)ccc3O[C@@H]2[C@H](CO)O1)N1CCOCC1	none (no result: HCV inhibitor, Shiga toxin inh, Pf growth 96h, CHX counter, Pf growth 48h)
CCOC(=O)N/N=C/c1ccc(F)cc1	Shiga toxin inh 70, CHX counter 39
CCOC(=O)C1CCCN(C(=O)c2ccc(NS(=O)(=O)c3ccc4[nH]c(=O)[nH]c4c3)cc2)C1 (configuration not stated)	Pf growth 96h 5.9µM, Pf growth 48h inconclusive (no result: Shiga toxin inh, CHX counter)
O=C(Nc1ccc(O)c(-c2nc3ccccc3o2)c1)C1(c2ccccc2)CCCC1	HCV inhibitor inconclusive, Pf growth 48h 15µM
COc1ccc(-c2nn(-c3ccccc3)cc2/C=N/NC(=O)c2cccc(S(=O)(=O)Nc3ccccc3Cl)c2)cc1	HCV inhibitor inconclusive, Pf growth 96h 2.9µM, Pf growth 48h 9.3µM
COCCNc1ncnc2c1ncn2[C@H]1CN(Cc2ccccc2)C[C@@H](CO)O1	none (no result: HCV inhibitor, Shiga toxin inh, Pf growth 96h, CHX counter, Pf growth 48h)
O=C(/C=C/c1ccco1)NC(=S)Nc1ccc(N2CCOCC2)c(Cl)c1	none
CC(C)(C)CN1C(=O)C(=O)NC[C@@H]1CCCCN	none (no result: Shiga toxin inh, Pf growth 96h, CHX counter, Pf growth 48h)
CCN(CC)C(=O)COc1coc(CN2CCN(c3ccccc3F)CC2)cc1=O	Pf growth 96h 9.3µM
NC(=O)Cc1ccc(Nc2nnc(-c3ccccc3)c3ccccc23)cc1	CHX counter 10
Cc1ccc(-c2ccc(/C=N/N3C(=O)C4C5C=CC(C6CC56)C4C3=O)o2)c([N+](=O)[O-])c1 (configuration not stated)	HCV inhibitor inconclusive, AMA1-RON2 inh inconclusive
Cc1cc(C(=O)CSc2nnnn2-c2ccc(O)cc2)c(C)n1C	Shiga toxin inh 66, CHX counter 25
COc1ccc(N(CC(=O)NC2CCS(=O)(=O)C2)S(=O)(=O)c2cc(C)ccc2C)cc1 (configuration not stated)	none (no result: Shiga toxin inh, Pf growth 96h, CHX counter, Pf growth 48h)
COc1ccc(OCC(=O)Nc2ccccc2C(=O)Nc2ccc(C(=O)O)cc2)cc1	none
CC(C)(C)NC(=O)CN(CCc1ccccc1)C(=O)c1csnn1	Pf growth 96h inconclusive
O=C(NC1CCCC1)C1C(c2ccc(C(F)(F)F)cc2)=Nc2ccccc2N1C(=O)c1cc2ccccc2[nH]1 (configuration not stated)	none (no result: HCV inhibitor, Shiga toxin inh, Pf growth 96h, CHX counter, Pf growth 48h)
C=CC[n+]1cccc(-c2cc3ccc(C)cc3[nH]2)c1	Pf growth 96h 5.22µM, Pf growth 48h inconclusive
CC(=O)c1ccc(NC(=O)C(C)OC(=O)/C=C/c2ccco2)cc1 (configuration not stated)	HCV inhibitor inconclusive (no result: Shiga toxin inh, Pf growth 96h, CHX counter, Pf growth 48h)
CC(C)Oc1ccc(/C=N/NC(=O)C(CSCc2ccccc2)NC(=O)c2ccc([N+](=O)[O-])cc2)cc1 (configuration not stated)	HCV inhibitor inconclusive, Pf growth 96h inconclusive, Pf growth 48h 12µM
O=C(Nc1ccccc1)C1=C[C@@H](c2ccc(C(F)(F)F)cc2)C[C@@H](OCc2ccc(CO)cc2)O1	HCV inhibitor inconclusive, Pf growth 96h inconclusive, Pf growth 48h inconclusive
CC(CNC(=O)CN1C(=O)COc2ccc(S(=O)(=O)N3CCCCC3)cc21)c1ccccc1 (configuration not stated)	HCV inhibitor inconclusive
c1ccc(SCCN2CCc3ccccc3C2)cc1	Pf growth 96h inconclusive, CHX counter 27.2
COc1cccc(C2Nc3ccc4ccccc4c3C3=C2C(=O)CC(C)(C)C3)c1OCC(=O)O (configuration not stated)	Pf growth 96h inconclusive, Pf growth 48h inconclusive
Cc1ccc(-c2csc3ncnc(Sc4nnc(CN5CCCCCC5=O)o4)c23)cc1	HCV inhibitor inconclusive, Pf growth 96h 14.7µM, Pf growth 48h 11.7µM
O=c1[nH][nH]c(=O)c2c1[nH]c(=S)n2Cc1ccccc1	none (no result: Shiga toxin inh, Pf growth 96h, CHX counter, Pf growth 48h)
CC1(C(=O)NCc2ccc3c(c2)OCO3)CCN1C(=O)CC1CCCC1 (configuration not stated)	none (no result: HCV inhibitor, Shiga toxin inh, Pf growth 96h, CHX counter, Pf growth 48h)
Cc1nnsc1-c1nc2ccccc2[nH]1	Pf growth 96h inconclusive
CC(C)[C@H](N)C(=O)OCCOCn1cnc2c(=O)[nH]c(N)nc21	HCV inhibitor 0.5µM!, Pf growth 96h inconclusive
Cc1cc(F)ccc1-c1cc(C(=O)Nc2ccccc2)[nH]n1	none (no result: HCV inhibitor, Shiga toxin inh, Pf growth 96h, CHX counter, Pf growth 48h)
COc1ccc(C(=O)NNC(=O)C2CC=CCC2)cc1 (configuration not stated)	Shiga toxin inh 43, Pf growth 96h 2.3µM, CHX counter 25
Cc1ccc(-n2ncc3c(NNC(=O)Cc4ccccc4)ncnc32)cc1	HCV inhibitor inconclusive, CHX counter 14
CCOC(=O)N1CCN(C(=O)CSc2cc(C)nc3c(-c4ccccc4OC)c(C)nn23)CC1	HCV inhibitor inconclusive, Pf growth 48h 4.7µM
CCOC(=O)c1nnn(-c2ccc([N+](=O)[O-])cc2[N+](=O)[O-])c1C	HCV inhibitor inconclusive, Pf growth 48h 12µM
C=CC[n+]1ccc2ccccc2c1C	Pf growth 48h inconclusive
CC(C(=O)c1ccc(-c2ccccc2)cc1)[n+]1cccc(C(N)=O)c1 (configuration not stated)	Pf growth 96h 9.3µM
NC(=NCCc1ccccc1)NS(=O)(=O)c1cccs1	none
CN(CCC1CCOCC1)C(=O)c1cc(COc2c(F)cccc2F)on1	CHX counter 27
CC(C)COC(=O)N1CCCCC1c1cc(C(=O)NCc2cccnc2)no1 (configuration not stated)	none (no result: HCV inhibitor, Shiga toxin inh, Pf growth 96h, CHX counter, Pf growth 48h)
O=C(Cl)CCCCCCCC(=O)Cl	none (no result: HCV inhibitor, AMA1-RON2 inh, Pf growth 96h, Pf growth 48h)
CC(=O)Nc1nc(-c2ccc([N+](=O)[O-])cc2)cs1	none
FC(F)(F)c1nc(NCc2cccnc2)c2ccccc2n1	none
C[C@@H](NC(=O)[C@@H]1Cc2ccccc2CN1C(=O)OC(C)(C)C)C(=O)NC1CCCCC1	Pf growth 96h 13µM, Pf growth 48h inconclusive
COc1cc(C#Cc2c(-c3cncn3C)n(C)c3ccc(-c4ccc5[nH]ccc5c4)cc23)cc(OC)c1	HCV inhibitor inconclusive, Pf growth 96h 0.83µM, Pf growth 48h 1.5µM (no result: Shiga toxin inh, CHX counter)
CCCCC(O)(CCCC)C(=O)NN(C(=O)c1cccnc1Cl)c1ccccc1	Pf growth 48h inconclusive
CC1(C)CC(=O)C2=C(C1)Nc1cc3c(cc1C2c1ccc(F)cc1)OCO3 (configuration not stated)	Pf growth 96h 5.2µM, Pf growth 48h inconclusive
O=c1[nH]c(N/N=C\c2ccc(F)cc2)nc2ccccc12	Shiga toxin inh 80.2, Pf growth 96h inconclusive, CHX counter 34.1
O=C(C1=C[C@@H](C2CC2)C[C@@H](OCc2ccc(CO)cc2)O1)N1CCN(Cc2ccc3c(c2)OCO3)CC1	none
CCc1ccc(NC(=S)NC(=O)c2c(-c3ccccc3Cl)noc2C)cc1	Pf growth 96h 7.38µM, Pf growth 48h 11.7µM
CCCCC1CCC(C(=O)N(C)CC(=O)Nc2cccc(OC)c2)CC1 (configuration not stated)	Pf growth 96h inconclusive, Pf growth 48h inconclusive (no result: Shiga toxin inh, CHX counter)
COc1ccccc1-c1noc(CCC(=O)NC2CCCC2)n1	Pf growth 96h 2.62µM
CCOc1cc(-c2cc(-c3ccc(N)cc3)nc(N)c2C#N)ccc1O	HCV inhibitor inconclusive, Pf growth 48h 12µM

From PubChem
